Screening data deposited in PubChem by Sanford-Burnham Center for Chemical Genomics.
The list is not random: actives were taken first. Their share in the collection is about 4%.
HIF-2a inh = blocks HIF-2a reporter activity | 786-0 RCC cells HIF-2a reporter, luciferase luminescence, overnight | inhibition, % at 18.8 µM | 360,000 compounds, 0.72% hits;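 active = inhibition of the luminescence signal of 40% or more relative to plate controls, in a single-dose primary screen at 18.75 µM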
TWEAK Fn14 block = TWEAK-Fn14 signaling inhibition; TWEAK-stimulated Fn14 reporter cells, luciferase luminescence, 8 h; inhibition, % at 10 µM; 360,000 compounds, 2% hits; AID 1159606; in the data active = inhibition above about 50%
KKLEB tox = reduces viability of KKLEB cystic fibrosis airway cells. KKLEB CF airway cells viability, ATPlite luminescence, overnight; hits give low values; cells stimulated with P. aeruginosa culture filtrate. activity change (cytotoxicity), % at 5 µM. 360,000 compounds, 0.36% hits. AID 602141;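 active = corrected activity change at or below -50% at 5 µM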
CF NFkB inh = cystic fibrosis NF-kB activation inhibition | KKLEB NF-kB-GFP reporter, PAF-induced, GFP fluorescence overnight | inhibition, % at 5 µM | 360,000 compounds, 0.86% hits;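 active = at least 50% inhibition at 5 µM, scaled per plate between neutral and stimulator controls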;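 note: PAF is a Pseudomonas aeruginosa culture filtrate used as stimulus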
Peg3 prom inh = reduces Peg3 promoter-driven luciferase expression in HeLa | inhibition, % at 20 µM | AID 588405 | 360,000 compounds, 1.7% hits | HeLa PEG-Prom luciferase reporter, luminescence, overnight;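 active = inhibition of at least 50% at 20 µM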
TROY signal inh = TROY signaling inhibition | Q293 LMP1-TROYcd NF-kB luciferase reporter, 4 h | inhibition, % at 10 µM | 360,000 compounds, 0.98% hits | AID 1347056;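 active = compounds whose plate-normalised and pattern-corrected inhibition of the luciferase reporter signal at the single screening dose is 50% or more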
Hits are given with their value; – = inactive; · = no result shown.

SMILES | HIF-2a inh | TWEAK Fn14 block | KKLEB tox | CF NFkB inh | Peg3 prom inh | TROY signal inh
CCOc1cccc2sc(N(CCN(C)C)C(=O)/C=C/c3cccs3)nc12 | – | – | – | – | – | –
CCS(=O)(=O)c1nc(S(=O)(=O)c2ccc(C)cc2)c(N2CC(C)OC(C)C2)s1 (configuration not stated) | – | – | – | – | – | –
CC(C)(C)OC(=O)C[C@H]1C/C=C\C[C@@H](CC(=O)N(CCO)Cc2ccccc2)C(=O)NCCOC1=O | – | – | – | – | – | –
Cc1ccccc1OCCC(=O)N1CCN(S(=O)(=O)c2ccccc2F)CC1 | – | – | – | – | – | –
Cc1oc(-c2ccccc2Cl)nc1CSCC(=O)O | – | – | – | – | – | –
COC(=O)C1=C(C(=O)OC)[C@@H]2N(Cc3ccccc3)c3ccccc3[C@@]23C[C@@H](C(=O)OC)N(C(=O)c2cc(C)oc2C)C3=N1 | – | – | – | – | 55 | –
C[C@H]1CN([C@@H](C)CO)C(=O)c2cccc(NC(=O)Nc3ccc(C(F)(F)F)cc3)c2O[C@@H]1CN(C)Cc1ccc(Cl)c(Cl)c1 | – | – | – | 68 | 97 | –
Cc1ccc(NC(=O)Cn2nc([N+](=O)[O-])c(Br)c2C)cc1C | – | – | – | – | – | –
CCN(CC)CCCNc1ccc(-c2nnc(-c3ccc(OCC(C)C)cc3)o2)cn1 | – | – | – | – | 113 | –
Fc1ccc2nc(Nc3nc4cc5c(cc4s3)OCCO5)sc2c1 | – | – | – | – | – | 62
Cc1ccccc1-n1c(-c2ccco2)n[nH]c1=S | – | – | – | – | – | –
O=[N+]([O-])c1ccc(Cl)cc1Sc1nc2ccccc2o1 | – | – | – | – | – | –
CCCCn1c(=NC(C)=O)c(C#N)cc2c(=O)n3cccc(C)c3nc21 | – | – | – | – | – | –
O=C(CSc1nc(O)cc(=O)n1-c1ccccc1)Nc1nc2ccccc2s1 | – | – | – | – | – | 64
CC(=O)OCC=C1CCC2C3CCC4=CC(=O)CCC4(C)C3C(O)CC12C (configuration not stated) | – | – | – | – | – | –
CCC(=O)NC(c1ccc(C)cc1)c1cc([N+](=O)[O-])c2cccnc2c1O (configuration not stated) | – | – | – | – | 52.6 | –
CCc1nc2ccc(C(=O)N(C)Cc3ccccc3)cn2c1N(CC)Cc1cccc(Br)c1 | – | – | – | – | – | –
CCOc1ccc(/C=N/NC(=O)c2[nH]ncc2Br)c(O)c1 | – | 76 | – | – | – | –
CCc1ccccc1OCCCCN1CCCCC1 | – | – | – | – | – | –
CC(=O)NCCc1ccc(S(=O)(=O)N2CCOCC2)cc1 | – | – | – | – | – | –
O=C(OCC(=O)N1CCCc2ccccc21)c1ccccc1[N+](=O)[O-] | – | – | – | – | – | –
COc1ccccc1NC(=O)c1oc2ccccc2c1NC(=O)c1cc(OC)c(OC)c(OC)c1 | – | – | -58 | 56 | – | –
CN1CCN(CC(=O)Nc2nc3c(s2)CCCC3)CC1 | – | – | – | – | – | –
COc1ccc(CC(N)c2csc(NC(=O)Nc3ccccc3-c3ccccc3)n2)cc1 (configuration not stated) | – | – | – | – | 92.0 | –
Cc1ccccc1OCC(=O)OCC(=O)Nc1cc(C(F)(F)F)ccc1N1CCOCC1 | – | – | – | – | – | –
SMILES | HIF-2a inh | TWEAK Fn14 block | KKLEB tox | CF NFkB inh | Peg3 prom inh | TROY signal inh
COc1ccc(-c2cc(C)nc3c(-c4ccccc4)cnn23)cc1 | – | 65 | – | – | – | 66
O=c1ccc2c([nH]1)CCCCCCCCCC2 | – | – | – | – | 53.9 | –
CC(=O)Oc1ccc(C(=O)Nc2ccc3c(c2)C(=O)N(CCC(=O)O)C3=O)cc1 | – | – | – | – | – | –
Cn1nc(C(F)(F)F)c(/C=N/OC(=O)c2ccccc2)c1SCc1ccccc1Cl | – | – | – | – | 53 | –
O=C1c2ccccc2NC(c2ccc3c(c2)OCCO3)N1c1ccc2c(c1)OCCO2 (configuration not stated) | – | 59 | – | – | – | 59
Cc1ccc2c(c1)c1c(n2C)C(=O)CCC1 | – | – | – | – | – | –
COc1cccc(C(=O)O/N=C(\N)c2ccccn2)c1OC | – | 81 | – | – | – | –
CC(C)NC(=O)CN1C(=O)c2ccccc2S1(=O)=O | – | – | – | – | – | –
CN(C)CC(CCC(CN(C)C)C(=O)c1ccccc1)C(=O)c1ccccc1 (configuration not stated) | 94 | 98 | -61 | 90 | 109 | 56
CC#CCOCC1CN(C)C(=O)O1 (configuration not stated) | – | – | – | – | – | –
Cc1cc(NC(=O)C2CC(=O)N(c3cccc(C)c3C)C2)no1 (configuration not stated) | – | – | – | – | – | –
CC(=O)Nc1ccc(OCC(O)Cn2c3ccccc3c3ccccc32)c(C)c1 (configuration not stated) | – | 58 | – | – | – | –
CN1CCN(c2ccc(NC(=O)CSc3ccccc3)cc2F)CC1 | – | 53 | – | – | – | –
CC(C)Oc1ccc(C(CCN)C2CCCCC2)cc1 (configuration not stated) | – | – | – | – | 105 | –
O=C(Nc1cccc(O)c1)c1ccc(Br)cc1 | – | – | – | – | – | –
Cc1ccc(/C=C/C(=O)Nn2cnnc2)cc1 | – | 57 | – | – | – | –
CCC(=O)c1ccc(OCC(=O)NC2CCN(Cc3ccccc3)CC2)cc1 | – | – | – | – | – | –
COc1cc(C)c(CN2CCN(c3ncccn3)CC2)cc1C | – | – | – | – | – | –
Cc1cc(NC2CCCC2)n2ncc(-c3ccccc3)c2n1 | – | 90 | – | – | – | 81
CCCCCCCCN1C(=O)[C@H](CC(=O)NCCCOC)C[C@@]2(C(=O)OC)CC(C)(C)CC=C12 | – | · | · | · | · | ·
COc1ccc(NS(=O)(=O)c2cc(NC(=O)Cc3cccs3)ccc2C)cc1 | – | 94 | – | – | – | 82
Cc1ccc(-c2cn(-c3ccccc3)c(SCC(=O)NC3CCS(=O)(=O)C3)n2)cc1C (configuration not stated) | – | – | – | – | – | 52
COC(=O)C1=C(C)N(Cc2ccccc2)C(=NCc2cccc(C(F)(F)F)c2)N[C@H]1c1cccc(F)c1 | – | – | -97 | 84 | 100 | –
O=C1NC(=NCc2ccccc2)S/C1=C/c1ccc(O)cc1 | – | – | – | 53 | – | –
Cc1ccc(NC(=O)CNC(=O)c2ccc3c(c2)OCO3)nc1 | – | – | – | – | – | –
NC(=O)c1nn(-c2ccc(Oc3ccccc3)cc2)c(=O)cc1O | – | – | – | – | – | –
